Cruzain noTriton: qHTS Assay for Promiscuous and Specific Inhibitors of Cruzain (without detergent); purified cruzain, Z-FR-AMC fluorescence, no detergent; Potency, µM, actives largely listed as inhibitors; 200,000 compounds, 2.3% hits; AID 1476, 2009; further: nearly all actives have a fitted effect of over 40% in size
Target sequence (P25779 123-467 limits assumed): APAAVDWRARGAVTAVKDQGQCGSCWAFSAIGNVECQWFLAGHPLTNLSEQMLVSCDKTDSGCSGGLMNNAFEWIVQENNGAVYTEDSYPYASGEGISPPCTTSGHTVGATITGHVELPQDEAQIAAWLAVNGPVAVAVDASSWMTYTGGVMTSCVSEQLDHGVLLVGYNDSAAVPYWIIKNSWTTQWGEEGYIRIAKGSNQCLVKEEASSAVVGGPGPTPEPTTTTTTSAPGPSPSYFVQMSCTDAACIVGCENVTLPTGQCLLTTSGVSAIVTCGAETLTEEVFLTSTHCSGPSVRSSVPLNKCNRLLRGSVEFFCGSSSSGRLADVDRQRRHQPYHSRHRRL
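Detergent-free condition (0.00005% Triton X-100) in acetate buffer pH 5.5 with DTT. 1.5 nM enzyme and compound were pre-mixed 15 min, then 2 uM Z-FR-AMC substrate added; reaction progress from fluorescence change between first and third reads (60 s).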
Cruzain Triton: qHTS Assay for Promiscuous and Specific Inhibitors of Cruzain (with detergent); Potency, µM, hits mostly inhibitors; AID 1478, 2009; purified cruzain, Z-FR-AMC fluorescence, 0.01% Triton; Cruzipain (Trypanosoma cruzi), P25779; 200,000 compounds, 0.43% hits; further: nearly all actives have a fitted effect of over 40% in size
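Cruzain (1.5 nM) preincubated 15 min at RT with compound in 100 mM sodium acetate pH 5.5, 5 mM DTT, 0.01% Triton X-100. Reaction started with 2 uM Z-FR-AMC; AMC fluorescence (ex 360/em 450 nm) change over 60 s gave rate.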
Hits are given with their value; - = inactive; ? = inconclusive. Hits are enriched below; roughly 2.6% of the tested compounds scored in any of these assays. The call rests on the fitted dose curve; in most records, active means well fitted curve in the direction sought with a large enough effect; inconclusive means small, poorly fitted or top-dose-only effect, or another doubt; inactive means no such curve, though single readings can be large; an effect the other way counts as inactive or inconclusive.

SMILES | Cruzain noTriton | Cruzain Triton
CC1CCc2c(sc3nnn(CC(=O)Nc4cccc(C(F)(F)F)c4)c(=O)c23)C1 (stereo not drawn) | - | -
COc1ccc(C)cc1NC(=O)CSc1nnc(-c2ccc(C)cc2)o1 | - | -
Cc1cccc(NC(=O)c2c(NC(=O)C(F)(F)F)sc3c2CCCCC3)c1 | - | -
CCN(CC)c1ccc(NC(=O)CCCN2C(=O)C(c3ccccc3)Oc3cccnc32)c(C)c1 (stereo not drawn) | - | -
CCC(C)NC(=O)c1nn(-c2ccc(C)cc2)c(=O)n(C)c1=O (stereo not drawn) | - | -
COc1ccc(C(=O)/C=C/c2ccccc2)cc1 | - | -
CCc1ccc(-c2c(C)sc(NC(=O)C3CCC3)c2C#N)cc1 | 15.8µM | -
O=C1N=C(N2CCOCC2)S/C1=C\c1ccc(-c2ccccc2Cl)o1 | 32µM | -
CC(C)CC(=O)NCC(c1ccc2c(c1)OCO2)N1CCN(c2ccccc2F)CC1 (stereo not drawn) | - | -
COc1cccc([C@@H]2Oc3ccc(Br)cc3C[C@H]2OC(=O)NS(=O)(=O)c2ccc(C)cc2)c1 | - | -
CCCNC(=O)Cn1nc(-c2ccc(C)c(C)c2)c2cnc3ccc(OC)cc3c21 | - | -
CC(=O)c1ccc(S(=O)(=O)Nc2ccc(-c3cn4c(C)csc4n3)cc2)cc1 | 25µM | -
C/C(=N\Nc1ccc(S(=O)(=O)Nc2ccc(Cl)cc2)cc1[N+](=O)[O-])c1ccc(N2CCOCC2)cc1 | 10µM | -
CCCCCCC(=O)Nc1nc(C)c(-c2csc(Nc3ccc(Cl)cc3)n2)s1 | ? | -
O=C(CN1CCCC1)N/N=C/c1ccc(-c2cccc(Cl)c2)o1 | - | -
O=C(c1ccc(F)cc1)n1ccc(-c2cnc(-c3ccccc3)s2)n1 | 6.3µM | -
COc1cccc(CNC(=O)CCc2cn(Cc3ccccc3Cl)c3ccccc23)c1 | ? | -
COC(=O)NC(/C=C/c1ccccc1)C(C(C)=O)C(=O)OC (stereo not drawn) | - | -
O=C(COc1ccc(/C=N/NS(=O)(=O)c2ccccc2)cc1)Nc1cccc(Cl)c1 | - | -
Nc1ccccc1O.O.O=C(O)[C@H]1[O][Sb][O][C@H]1C(=O)O | - | -
Cc1ccc(-n2ncc3c(=O)[nH]c(SCC(=O)N4CCN(c5ccccc5)CC4)nc32)cc1 | 25µM | -
CCOC(=O)c1c(C)[nH]c(C(=O)COC(=O)[C@H](C)NC(=O)c2ccccc2Cl)c1C | - | -
Cc1nnc(SCC(=O)Nc2ccc(S(=O)(=O)N3CCCC3)cc2)n1N | - | -
Cc1cc(C)cc(-n2c(C)cc(/C=C3\C(=N)N4N=C(CC(C)C)SC4=NC3=O)c2C)c1 | 25.1µM | -
CCc1nnc(NC(=O)CN2CCN(c3nc(-c4ccccc4)cs3)CC2)s1 | ? | -
SMILES | Cruzain noTriton | Cruzain Triton
COc1ccc(S(=O)(=O)n2nc(OC(=O)c3ccccc3)cc2N)cc1 | - | -
CNc1oc(-c2ccccc2Cl)nc1P(=O)(c1ccccc1)c1ccccc1 | ? | -
CCC(=O)Nc1ccccc1-c1nc2ccccc2n(CC(=O)Nc2ccccc2OC)c1=O | - | -
CCOC(=O)c1ccc2c(c1)N(Cc1ccccc1)C(=O)c1ccccc1S2 | - | -
CCC(C)Sc1nc2c(cnn2-c2ccc(C)cc2)c(=O)[nH]1 (stereo not drawn) | 20µM | -
Cc1ccc(NC(=O)CCC(=O)OCC(=O)c2ccc(-c3ccccc3)cc2)cc1 | - | -
O=C(Nc1nnc(C2CC2)s1)c1ccc(Cl)c(S(=O)(=O)N2CCc3ccccc3C2)c1 | 25µM | -
COc1ccccc1NC(=O)CN(c1ccc([N+](=O)[O-])cc1)S(=O)(=O)c1ccccc1 | - | -
COc1ccc(CCNC(=O)CCCCn2c(=O)c3ccccc3n(CC(=O)Nc3ccccc3C)c2=O)cc1OC | - | -
CC(C)NC(=O)CSc1nc2ccccc2c(=O)n1Cc1ccc(C(=O)NC(C)C)cc1 | - | -
CCOc1ccc(CNC(=O)c2ccc3c(c2)nc2n3CCCCC2)cc1 | - | -
CCOC(=O)c1cc(-c2ccc(OC)cc2)n(CCC(=O)NC2CCC(C)CC2)c1C (stereo not drawn) | ? | -
CCOC(=O)c1ccccc1NC(=O)c1cc2c(s1)-c1ccccc1SC2 | 7.9µM | -
Cc1ccccc1Nc1c(-c2ccsc2)nc2c(C)cccn12 | - | -
Cc1ccc(/C=C2/SC(=S)N(CC(=O)Nc3ncc(Cc4ccc(C)cc4)s3)C2=O)cc1 | 4µM | -
O=C(/C=C/c1ccc2ccccc2c1)c1ccoc1 | 20µM | -
O=C1CCNc2ccc(-c3ccccc3)cc21 | 20µM | -
O=C(CSc1nc2ccccc2s1)NNC(=O)Nc1ccc(Cl)c(Cl)c1 | ? | -
CCOC(=O)c1c(/N=C/c2c(O)n(-c3ccccc3F)c(=S)[nH]c2=O)sc2c1CCCC2 | 16µM | -
COc1cc(/C=C2\SC(=S)N(CC(=O)Nc3ccccn3)C2=O)cc(OC)c1OC | - | -

Screens as filed in PubChem BioAssay.
